The text below walks through data of PubChem BioAssay.

Test [1] has as its system Wnt5a (protein binding on small-molecule microarray). The test can be described thus: small molecules binding Wnt5a protein – biophysical, small-molecule microarray, 635/667 nm fluorescence, primary screen (AID 1142).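 Further: fluorescence read at 667 nm with signal to noise per printed feature.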 The settings on record: 635 nm fluorescence, higher = more signal.
The nature of test [2]: ATP-based viability of Huh7 replicon cells – cell-based, CellTiter-Glo luminescence, basal, 48 h, cytotoxicity control for HCV replication inhibitor project, primary screen (AID 1143).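 Further: Huh7 hepatoma cells carrying a hepatitis C replication reporter with no stimulus; test concentration not given here.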 The settings on record: higher = more signal, called active from +8 up or from −8 down.
Test [3] can be described thus: Pseudomonas biofilm growth suppression – PAO1 strain, BacTiter-Glo luminescence, LB-PBS, primary screen (AID 1144). The settings on record: P. aeruginosa PAO1 biofilm, 12 h, higher = more signal.
A short description of test [4]: basal CRE-LacZ reporter activity in PC12 – cell-based, unstimulated, primary screen (AID 1145). The settings on record: no forskolin, luminescence, 4.5 h, higher = more signal, called active from +8 up or from −8 down.
Test [5] is described as follows: forskolin-driven CRE-LacZ activity in PC12 – cell-based, CRE-LacZ reporter, forskolin-stimulated, primary screen (AID 1146).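 Further: PC12 cells with 6xCRE LacZ reporter stimulated by forskolin 10 µM; beta-galactosidase reporter signal reflecting CREB driven transcription.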 The settings on record: luminescence, 4.5 h, higher = more signal, called active from +8 up or from −8 down.
The target of test [6] is Streptavidin (Streptomyces avidinii) (UniProt P22629). The test is described as follows: compounds binding control protein streptavidin – biophysical, small-molecule microarray, 635/667 nm fluorescence, artefact control for SMM compound annotation, primary screen (AID 1147).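 Further: signal reflects streptavidin binding to arrayed compounds as a control protein.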 The settings on record: higher = more signal.
Test [7] can be described thus: probe aInhba binding on compound microarray – biochemical, small-molecule microarray, 635/667 nm fluorescence, primary screen (AID 1148).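 Further: score merges 667nm spot fluorescence with signal-to-noise for antibody binding to printed compounds.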 The settings on record: higher = more signal.
In test [8] the target is Torsin-1A (Homo sapiens) (UniProt O14656). The test is described as follows: TOR1A wild-type binding on microarray – cell lysate, small-molecule microarray, lysate, 635/667 nm, primary screen (AID 1149). The settings on record: COS7 hTOR1A-WT lysate, 635 nm fluorescence, higher = more signal.
The target is the same in test [9]. The test can be described thus: torsin A mutant lysate binding on microarrays – cell lysate, small-molecule microarray, COS7 lysate, 635/667 nm fluorescence, primary screen (AID 1150).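 Further: score pools 667 nm emission and signal to noise measuring lysate protein binding.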 The settings on record: COS7 hTOR1A mutant lysate, 635 nm fluorescence, higher = more signal.
Test [10] relates to Sonic hedgehog protein (Shh). The test can be described thus: Sonic hedgehog microarray binding compounds – biochemical, small-molecule microarray, 635/667 nm fluorescence, primary screen (AID 1151).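 Further: Shh protein binding to compounds spotted on small-molecule microarray slides; score combines spot fluorescence intensity with signal-to-noise across triplicate slides.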 The settings on record: 635 nm fluorescence, higher = more signal.

The source made the active and inactive calls. Unless noted, how the calls were made is not given here.

Chain of Streptavidin (Streptomyces avidinii) (P22629 whole entry, looked up): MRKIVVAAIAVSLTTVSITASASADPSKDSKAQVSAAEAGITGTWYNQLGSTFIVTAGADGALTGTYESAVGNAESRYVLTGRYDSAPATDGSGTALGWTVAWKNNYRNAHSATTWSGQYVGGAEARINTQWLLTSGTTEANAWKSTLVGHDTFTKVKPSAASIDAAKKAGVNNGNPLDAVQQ
Chain of Torsin-1A (Homo sapiens) (O14656 whole entry, looked up): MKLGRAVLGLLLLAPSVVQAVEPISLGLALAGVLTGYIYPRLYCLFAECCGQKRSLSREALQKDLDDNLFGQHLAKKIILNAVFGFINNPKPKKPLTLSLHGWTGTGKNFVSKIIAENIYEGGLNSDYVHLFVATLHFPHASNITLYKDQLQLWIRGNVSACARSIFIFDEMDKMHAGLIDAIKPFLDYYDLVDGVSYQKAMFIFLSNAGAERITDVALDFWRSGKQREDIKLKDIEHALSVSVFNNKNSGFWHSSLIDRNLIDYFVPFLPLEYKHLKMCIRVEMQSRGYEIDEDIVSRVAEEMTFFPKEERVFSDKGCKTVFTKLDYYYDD

Turning to `COc1ccc(C(O)C2C=CC3C(=O)NC(=O)C3N2Nc2ccccn2)cc1OCc1ccccc1` (stereo not given), the composite z-score in [1] is -0.125; in [6] it was 0.428; in test [7] it was -0.0256; in the test with Torsin-1A (Homo sapiens) [8], -0.209; with Torsin-1A (Homo sapiens) [9] it was 0.435; in test [10] it was 0.0157. For the same compound, the z-score in test [2] was 0.716 (inactive); in test [3] it was -0.484 (inactive); in test [4], 0.629 (inactive); in test [5] it was 0.124 (inactive).

As for `CCCCCCc1nc(CCCc2cc3c(c(CCCCCC)n2)[Si](C(C)C)(C(C)C)OC3)cc2c1[Si](C(C)C)(C(C)C)OC2`, the composite z-score was -0.0564 in [1]; 1.91 in [6]; -0.101 in [7]; -0.333 with Torsin-1A (Homo sapiens) [8]; 0.0509 in the test with Torsin-1A (Homo sapiens) [9]; 0.551 in test [10]. Also, the z-score in [2] is -5.79 (inactive); in test [3] it was -0.194 (inactive); in [4] it was 1.78 (inactive); in test [5] it was 0.444 (inactive).

Take `O=C1N(CCS(=O)(=O)c2ccccc2)c2ccccc2C[C@@]12COC(c1ccc(OCCCO)cc1)=N2`: the composite z-score in test [1] was 0.576; in test [6] it was 0.906; in [7] it was 0.362; in the test with Torsin-1A (Homo sapiens) [8], 0.784; in the test with Torsin-1A (Homo sapiens) [9], 0.967; in test [10], 0.534. The z-score in test [2] was -1.46 (inactive); in test [3] it was 0.261 (inactive); in test [4], 0.218 (inactive); in [5], -0.151 (inactive).

As for `COC(=O)[C@@]1(Cc2ccccc2N=[N+]=[N-])COC(c2ccc(OCCCO)cc2)=N1`, the composite z-score in test [1] was 0.193; in [6] it was 0.175; in test [7] it was -0.0639; with Torsin-1A (Homo sapiens) [8], 0.678; with Torsin-1A (Homo sapiens) [9] it was 1.17; in test [10], -0.0614. Besides, the z-score is -2.44 (inactive) in test [2], 0.335 (inactive) in [3], 0.675 (inactive) in test [4] and 1.68 (inactive) in [5].

On to `COCCOC(=O)N1C(=O)[C@@]2(c3cc(C#CCNC(N)=O)ccc31)[C@H](c1ccccc1OCCO)N1[C@H](c3ccccc3)[C@H](c3ccccc3)OC(=O)[C@H]1[C@@H]2C(N)=O`, for which the composite z-score in test [1] worked out at 0.116; in test [6] it was 0.234; in [7], 0.0422; with Torsin-1A (Homo sapiens) [8], 0.198; with Torsin-1A (Homo sapiens) [9], 0.41; in test [10] it was 1.8. Moreover, the z-score was -0.895 (inactive) in test [2], 0.287 (inactive) in test [3], 0.802 (inactive) in [4] and 5.24 (inactive) in [5].

`CC(C)C(=C=CC[C@@H](O)c1ccccc1OCCO)C[C@@H](O)c1ccccn1`: the composite z-score in test [1] was -0.0212; in [6], -0.0132; in test [7], 0.0275; with Torsin-1A (Homo sapiens) [8] it was 0.276; in the test with Torsin-1A (Homo sapiens) [9], -0.303; in test [10], 1.14. In addition, the z-score in test [2] was -1.3 (inactive); in test [3], 0.497 (inactive); in test [4], 1.19 (inactive); in test [5], -0.3 (inactive).

Take `C=C(C(=O)CC[C@H](OC(C)=O)c1ccc(OCCO)cc1)C(C)C`: the composite z-score is 0.35 in [1]; 0.934 in [6]; -0.125 in test [7]; 0.612 with Torsin-1A (Homo sapiens) [8]; 0.909 with Torsin-1A (Homo sapiens) [9]; 2.13 in test [10]. Besides, the z-score was -8.04 (active) in [2], -0.28 (inactive) in test [3], 1.63 (inactive) in [4] and 0.655 (inactive) in test [5].

For `CCCCC(O)C1C=CC2C(=O)N(C3CCCCC3)C(=O)C2N1Nc1ccc(OC)cc1` (stereo not given), the composite z-score was 0.177 in test [1]; 1.54 in [6]; 0.0785 in [7]; 0.0983 with Torsin-1A (Homo sapiens) [8]; -0.001 with Torsin-1A (Homo sapiens) [9]; 0.342 in test [10]. In addition, the z-score is -0.527 (inactive) in [2], -1.47 (inactive) in test [3], 0.276 (inactive) in test [4] and 0.765 (inactive) in test [5].

With `O=C1OCCC=C[C@H]2OC34C=CCN(Cc5ccccc5)C(=O)[C@H]3N(CCCCCCO)C(=O)[C@@H]4C12` (stereo not given in full), the composite z-score in test [1] was -0.751; in test [6], -0.887; in [7], -0.441; with Torsin-1A (Homo sapiens) [8], -1.92; with Torsin-1A (Homo sapiens) [9], -1.4; in test [10], 0.628. The z-score in [2] was 0.404 (inactive); in test [3], -0.616 (inactive); in test [4], -0.761 (inactive); in test [5], -0.395 (inactive).

Take `COc1ccc(CCN2C(=O)[C@@]3(Cc4ccccc42)c2ccccc2C(=O)N(Cc2ccccc2Cl)[C@H]3c2ccc(CO)cc2)cc1`: the composite z-score in test [1] is -0.0887; in test [6], -0.343; in test [7], -0.0403; with Torsin-1A (Homo sapiens) [8], -0.921; in the test with Torsin-1A (Homo sapiens) [9], -0.77; in test [10], -0.801. Moreover, the z-score in test [2] was -1.7 (inactive); in [3], -0.456 (inactive); in [4], 0.558 (inactive); in test [5], 0.131 (inactive).

As to `COC(=O)c1ccc(C23CC2(C(NP(=O)(c2ccccc2)c2ccccc2)c2ccccc2)C3)cc1` (stereo not given), the composite z-score in test [1] is 0.211; in test [6], 1.7; in [7] it was 0.178; in the test with Torsin-1A (Homo sapiens) [8] it was 0.862; with Torsin-1A (Homo sapiens) [9], 1.64; in test [10] it was -0.803. Also, the z-score in test [2] is -2.07 (inactive); in test [3], 0.523 (inactive); in test [4] it was -1.14 (inactive); in [5], -0.0812 (inactive).

As for `COCCOC(=O)N1C(=O)[C@@]2(c3cc(C#Cc4ccc(OC)cc4)ccc31)[C@H](C(=O)N1CCN(c3ncccn3)CC1)[C@H]1C(=O)O[C@H](c3ccccc3)[C@H](c3ccccc3)N1[C@@H]2c1ccc(O)cc1`, the composite z-score in test [1] is -0.0081; in [6], -0.0988; in test [7], -0.0762; with Torsin-1A (Homo sapiens) [8], 0.561; with Torsin-1A (Homo sapiens) [9], -0.007; in test [10] it was 0.736. Moreover, the z-score in test [2] was -3.61 (inactive); in test [3] it was -1.03 (inactive); in test [4], -0.191 (inactive); in test [5], 0.0921 (inactive).

As for `CC(C)C[C@@H]1NC(=O)[C@H]2C[C@@H](C(=O)NCCCCCNC(=O)CS)[C@@H](c3cccc(OCCO)c3)N2C1=O`, the composite z-score in test [1] is 1.1; in test [6], 0.024; in test [7], -0.0112; with Torsin-1A (Homo sapiens) [8], 1.07; with Torsin-1A (Homo sapiens) [9], 0.867; in test [10], 2.09. Moreover, the z-score in test [2] was -1.07 (inactive); in test [3] it was 0.644 (inactive); in [4] it was 0.289 (inactive); in [5] it was 0.0824 (inactive).

On to `CCN(CC)c1ccc(N2CC=CC34O[C@@H]5/C=C\CCCOC(=O)C5[C@H]3C(=O)N(C(CO)C(C)C)[C@@H]4C2=O)cc1` (stereo not given in full), for which the composite z-score in test [1] was -0.297; in test [6], -0.819; in test [7], -0.128; with Torsin-1A (Homo sapiens) [8] it was 0.006; with Torsin-1A (Homo sapiens) [9] it was -1.2; in [10] it was 0.0008. Besides, the z-score is -0.245 (inactive) in test [2], 2.75 (inactive) in [3], -0.0939 (inactive) in test [4] and 0.119 (inactive) in test [5].
